Assay outcomes (PubChem BioAssay)
IL1B secr inh: inhibitors of inflammasome signaling (IL-1 beta secretion); 360,000 compounds, 4.7% hits; THP-1 LPS/ATP IL-1B secretion, AlphaLISA, 16 h; hits give low values; activity change, % at 57.5 µM; AID 743279; in the data active means activity change below about -50%; inconclusive means mostly about -30% to -49%
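THP-1 cells pretreated 1 hr with compounds (up to 57.5 uM final), then stimulated with LPS (250 ng/mL final) plus ATP (1.25 mM final); secreted IL-1B measured by AlphaLISA after 16 hr, decreased signal indicating inhibition.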
HT1080NT lethal: kills 2HG-producing HT-1080-NT fibrosarcoma cells; HT-1080-NT fibrosarcoma viability, CellTiter-Glo ATP luminescence, 48 h; Potency, µM (doses to about 46.1 µM), for the others: top-dose activity, negative = less viability, most hits filed as cytotoxic; 360,000 compounds, 1.6% hits; AID 686970;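 further: NT is the 2HG producing partner of a matched IDH1 knockdown line; potency means the concentration at half of the fitted maximal effect; 0% = DMSO-treated cells and -100% = media-only wells without cells; nearly all actives have a fitted effect of over 55% in size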
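Compounds were tested in concentration-response format on HT-1080-NT cells for 48 hours at 37 degrees C. Cell viability came from CellTiter-Glo luminescence; curves were classified by r2, response magnitude and activity.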
DT40 TDP1 no CPT: qHTS for Inhibitors of human tyrosyl-DNA phosphodiesterase 1 (TDP1): qHTS in cells in absence of CPT | 420,000 compounds, 15% hits | Potency, µM (highest dose often 46.2 µM), for the others: at the highest dose activity change, negative = growth inhibition, actives largely listed as inhibitors | AID 686978, 2013 | DT40 Tdp1-/- hTDP1 cells, no CPT, ATP luminescence, 48 h; further: potency means the concentration at half of the fitted maximal effect; nearly all actives have a fitted effect of over 55% in size
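Seeded 400 DT40-hTDP1 cells/well (vehicle DMSO, no 20 nM CPT); pinned compounds; ≥48 hr at 37 °C; CellTiter-Glo luminescence as viability measure.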
DT40 TDP1 CPT: growth inhibition of DT40 Tdp1-/-;hTDP1 cells with camptothecin (screen for TDP1 inhibitors); chicken DT40 Tdp1-/-;hTDP1 cells + 20 nM CPT, ATP luminescence, 48 h; Potency, µM (highest dose often 46.2 µM), without a hit: at the highest dose activity change, negative = growth inhibition, most hits filed as inhibitors; 420,000 compounds, 12% hits; AID 686979; further: potency means the concentration at half of the fitted maximal effect; nearly all actives have a fitted effect of over 55% in size
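Chicken DT40 Tdp1-/- cells complemented with human TDP1, 400 cells/well, exposed to compounds plus 20 nM camptothecin for at least 48 h at 37 C; viability read as ATP content by CellTiter-Glo luminescence.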
HT1080 IDH1KD tx: HT-1080 IDH1 knockdown cell toxicity (counter line). HT-1080 IDH1 knockdown viability, ATP luminescence, 48 h. 360,000 compounds, 2% hits. Potency, µM (series often up to 46.1 µM), inactives show at the top dose activity, negative = toxicity, hits mostly cytotoxic;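 further: potency means the concentration at half of the fitted maximal effect; 0% = DMSO wells and -100% = cell-free medium wells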
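In this qHTS, HT-1080 cells depleted of IDH1 are exposed for 48 h at 37 °C to compound titrations. Toxicity is scored from CellTiter-Glo luminescence, with DMSO as full viability and medium alone as none.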
uPA surface inh: cell surface uPA generation inhibition. cell surface uPA generation assay, qHTS. Potency, µM (highest dose often 38.3 µM), inactives show top-dose activity change, negative = inhibition, hits mostly inhibitors. 330,000 compounds, 0.31% hits; active means well fitted inhibition curve with a large enough effect; inconclusive means small, poorly fitted or top-dose-only effect; inactive means no such curve, though single readings can be large or run the other way; tested in mouse RAW 264.7 cells; further: potency means the concentration at half of the fitted maximal effect; nearly all actives have a fitted effect of over 55% in size
The depositor's hits bear a star; i = inactive; ? = inconclusive; · = not tested or not shown. Hits are enriched below; roughly 19% of the tested compounds scored in any of these assays. Unless noted, the call rests on the fitted dose curve; in most records, active means well fitted curve in the direction sought with a large enough effect; inconclusive means small, poorly fitted or top-dose-only effect, or another doubt; inactive means no such curve, though single readings can be large; an effect the other way counts as inactive or inconclusive. Unless noted, on the % scale 0 is the no-effect control and ±100 the full control effect.

SMILES	IL1B secr inh	HT1080NT lethal	DT40 TDP1 no CPT	DT40 TDP1 CPT	HT1080 IDH1KD tx	uPA surface inh
CC1CCC(C(C)(C)O)CC2=C1CCC2C (configuration not stated)	·	·	18%	2%	·	·
COc1ccc(C(=O)NCCS(=O)(=O)N2CCN(Cc3ccccc3)CC2)cc1	-6	-2%	29µM*	-20%	-6%	-6%
C=CCNC(=O)/C(C#N)=C/c1cn(-c2ccccc2)nc1-c1ccc(OC)c([N+](=O)[O-])c1	-5	-3%	?	3%	-20%	-2%
C#CCNC(=O)C1=C[C@@H](c2cn(C(C)=O)c3ccccc23)C[C@@H](OCc2ccc(CO)cc2)O1	17	-6%	23µM*	23µM*	-7%	9%
CCN(C(C)=O)c1cnc(C=NNC(N)=S)c2ccccc12	119	-22%	4.6µM*	3.7µM*	?	-10%
CCCCN(CCCNC(=O)CN1N=C(c2ccc(C)cc2)CCC1=O)c1ccccc1	·	·	15µM*	?	·	·
COc1cccc(C(=O)CN(C(=O)c2ccc(Cl)cc2Cl)N2C(=O)c3ccccc3C2=O)c1	5	-20%	17%	-1%	-10%	22%
Cc1ccc(C2CC(=O)C=C(NCc3ccccc3)C2)cc1 (configuration not stated)	-17	?	4.6µM*	5.2µM*	21µM*	-16%
Cc1ccc(OCc2ccc(C(=O)Nc3c(C)nn(Cc4c(F)c(F)c(F)c(F)c4F)c3C)o2)c([N+](=O)[O-])c1	?	?	18µM*	13µM*	?	·
Clc1ccccc1OCCCOc1cccc2cccnc12	?	2%	?	15µM*	-16%	6%
O=C(NCCCN1CCCC1=O)Nc1ccc([N+](=O)[O-])cc1	0	12%	2%	-1%	14%	1%
O=C(Nc1cccn(Cc2c(Cl)cccc2Cl)c1=O)c1ccccc1Cl	?	0%	?	?	-1%	1%
CCN(C[C@H]1N[C@@](Cc2ccccc2)(C(=O)OC)[C@H]2C(=O)N(Cc3ccccc3)C(=O)[C@@H]12)C(=O)c1ccccc1	-26	8%	?	?	3%	0%
O=C(Nc1cccc(C(F)(F)F)c1)c1cccnc1N1CCN(CCO)CC1	-28	-6%	-19%	10%	-8%	1%
COCCN(C(=O)CSc1ccc2c(c1)OCCO2)c1c(N)n(CC(C)C)c(=O)[nH]c1=O	2	6%	-3%	9%	4%	5%
COc1ccc2[nH]c(=O)c(CN(C(=O)c3cccc(Cl)c3)c3cccc(C)c3)cc2c1	·	·	18µM*	16µM*	·	·
COc1cc2c(NC3CCN(C)CC3)nc(N3CCCN(C)CC3)nc2cc1OCCCN1CCCCC1	·	·	10µM*	18µM*	·	·
C[N+]1(CC(=O)c2ccc(F)cc2)CCc2ccccc2C1 (configuration not stated)	·	·	-21%	-11%	·	·
CC(C)[C@H](NC(=O)N1c2ccccc2NC(=O)[C@@H]1C(C)C)C(=O)N1CCC[C@H]1C(=O)O	-5	-1%	1%	0%	7%	1%
CC(C)CN1CCC(=O)N([C@H](COc2ccccc2)c2ccccc2)CC1	-8	-1%	22µM*	?	0%	-15%
CCN(CC)S(=O)(=O)c1cccc(NC(=O)CN(C)C2CCCCC2)c1	11	-18%	15µM*	?	-6%	-2%
CCn1c(=O)c(C(=O)CN(C)CC(=O)Nc2cccc(F)c2)c(N)n(Cc2ccccc2)c1=O	-3	-27%	?	?	?	-20%
Cc1ccc(S(=O)(=O)N(C)c2ccc(C(=O)Nc3ccccc3C(=O)N3CCOCC3)cc2)cc1	i	-1%	?	-16%	14%	3%
O=C(c1nc2ncccn2n1)N1CCOc2ccc(C(O)C(c3ccccc3)c3ccccc3)cc2C1 (configuration not stated)	·	·	-46%	?	·	·
C[C@@H](c1ccccc1)N1C[C@@H](COCc2ccccc2)Oc2cc(N3CCC[C@H]3C(N)=O)ccc2S1(=O)=O	34	?	?	?	-24%	·
